# Data reported in PubChem BioAssay AID1347142 (National Center for Advancing Translational Sciences (NCATS), 2019).
# Records with an inconclusive call do not appear. Active and inactive are the calls of the source. The call rests on the fitted dose curve; in most records, active means well fitted inhibition curve with a large enough effect; inconclusive means small, poorly fitted or top-dose-only effect; inactive means no such curve, though single readings can be large or run the other way.
# Target: N-terminal Xaa-Pro-Lys N-methyltransferase 1 (Homo sapiens) (UniProt Q9BV86)
# Assay: qHTS Assay for Inhibitors of N-terminal methyltransferase 1 (NTMT1): ThioGlo3 Assay Confirmatory Screen, Round 1.
# Details: NTMT1 SAHH-coupled ThioGlo3 fluorescence, 30 min; series mostly up to 56.8 µM; activity change, negative = inhibition: at the top concentration
# Summary of the method: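 Human NTMT1 at 125 nM was preincubated 1 min at room temperature with compounds at various concentrations or 1 uM RCC1-6 control. Substrate mix (100 uM SAM, 10 uM SAHH, 15 uM ThioGlo3) was added, and fluorescence (Ex 340/Em 450 nm) was read at start and after 30 min, normalized to background.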
# Further: nearly all actives have a fitted effect of over 80% in size.
# Potency means the concentration at half of the fitted maximal effect.
# Wherever activity change, negative = inhibition is given: 0% is about no effect.
# N-terminal Xaa-Pro-Lys N-methyltransferase 1 (Homo sapiens), sequence (Q9BV86 whole entry, looked up): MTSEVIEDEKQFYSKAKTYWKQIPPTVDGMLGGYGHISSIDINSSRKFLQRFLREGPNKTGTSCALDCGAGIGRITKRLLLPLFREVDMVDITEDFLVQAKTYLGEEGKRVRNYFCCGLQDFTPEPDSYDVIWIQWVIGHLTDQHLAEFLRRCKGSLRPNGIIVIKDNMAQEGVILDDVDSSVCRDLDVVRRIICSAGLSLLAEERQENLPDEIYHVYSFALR
SMILES,"activity change, negative = inhibition",Potency
Nc1ncnc2c1ncn2[C@@H]1O[C@H](COP(=O)(O)OP(=O)(O)O)[C@@H](O)[C@H]1O,-3.45% (inactive),
Nc1nc(=S)c2ncn([C@@H]3O[C@H](CO)[C@@H](O)[C@H]3O)c2[nH]1,,18.8 µM (active)
CNc1ncnc2c1ncn2[C@@H]1O[C@H](CO)[C@@H](O)[C@@H]1O,7.42% [at 27.4 µM] (inactive),
COc1cc2nc(N3CCN(C(C)=O)CC3)nc(NC3CC3)c2cc1OC,,21.5 µM (active)
COc1cc2c(NC3CCN(C)CC3)nc(N3CCCN(C)CC3)nc2cc1OCCCCN,,21.5 µM (active)
OC[C@@H]1O[C@@H](n2cnc3c(N[C@H]4CCC[C@@H]4O)ncnc32)[C@H](O)[C@H]1O,-5.43% (inactive),
COc1cc2nc(N3CCN(C)CC3)nc(NCCC3CC3)c2cc1OC,,24.1 µM (active)
COc1cc2c(NC3CCN(C(C)C)CC3)nc(N3CCCCCC3)nc2cc1OCCCN1CCCCC1,,24.1 µM (active)
Nc1nc(Cl)nc2c1ncn2[C@@H]1O[C@H](CO)[C@H](O)[C@H]1O,-11.3% (inactive),
COc1cc2c(NC3CCN(C)CC3)nc(N3CCCN(C)CC3)nc2cc1OCCCCCN(C)C,,24.1 µM (active)
COc1cc2nc(N3CCCN(C)CC3)nc(NC3CCN(Cc4ccccc4)CC3)c2cc1OC,,27.1 µM (active)
OCC1OC(n2cnc3c(NCc4ccco4)ncnc32)C(O)C1O (stereo unspecified),,19.2 µM (active)
Nc1ncnc2c1ncn2[C@@H]1O[C@H](CO)[C@@H](O)[C@@H]1O,-9.54% (inactive),
COc1cc2c(NC3CCN(C)CC3)nc(N3CCCN(C)CC3)nc2cc1OCCOCCN1CCCC1,,27.1 µM (active)
COc1cc2nc(N3CC[C@@H](N(C)C)C3)nc(NC3CC3)c2cc1OC,10.7% (inactive),
COc1cc2c(NC3CCN(C(C)C)CC3)nc(N3CCCN(C4CCCCC4)CC3)nc2cc1OCCCN1CCCCC1,,24.1 µM (active)
CSc1nc(N)c2ncn([C@@H]3O[C@H](COP(=O)(O)OP(=O)(O)OP(=O)(O)O)C(O)[C@H]3O)c2n1 (stereo partly specified),,21.5 µM (active)
CSCC1OC(n2cnc3c(N)ncnc32)C(O)C1O (stereo unspecified),4.86% (inactive),

SMILES,"activity change, negative = inhibition",Potency
OC[C@@H]1O[C@@H](n2cnc3c(NCc4ccco4)ncnc32)[C@H](O)[C@H]1O,,24.1 µM (active)
COc1cc2c(NC3CCN(C)CC3)cc(N3CCCCN(C)CC3)cc2cc1OCCOCCN(C)C,,27.1 µM (active)
CNc1ncnc2c1ncn2[C@@H]1O[C@H](COP(=O)(O)O)[C@@H](O)[C@H]1O,-11.9% (inactive),
COc1cc2nc(N3CCN(C)CC3)nc(NC3CCN(Cc4ccccc4)CC3)c2cc1OC,,24.1 µM (active)
CCN(CC)CCCOc1cc2nc(N3CCCN(C)CC3)nc(NC3CCN(C)CC3)c2cc1OC,,24.1 µM (active)
COc1cc2c(NC3CCN(C)CC3)nc(N3CCCN(C)CC3)nc2cc1OCCN(C)C,,21.5 µM (active)
O=S(=O)(O)c1ccc(Nc2ncnc3c2ncn3[C@@H]2O[C@H](CO)[C@@H](O)[C@H]2O)cc1,5.87% (inactive),
COc1cc2c(NC3CCN(CC4CCCCC4)CC3)nc(N3CCCN(C)CC3)nc2cc1OCCOCCN(C)C,,24.1 µM (active)
CCCN(C)CCCOc1cc2nc(N3CCCN(C)CC3)nc(NC3CCN(C)CC3)c2cc1OC,,27.1 µM (active)
Nc1nc2c(ncn2[C@@H]2O[C@H](CO)[C@@H](O)[C@@H]2O)c(=O)[nH]1,3.06% (inactive),
COc1cc2nc(N3CCN(C)CC3)nc(NC(C)C)c2cc1OC,,21.5 µM (active)
COc1cc2c(NC3CCN(C(C)C)CC3)nc(N3CCCN(c4ccccc4)CC3)nc2cc1OCCCN1CCCC1,,17.1 µM (active)
COc1cc2nc(N3CCN(C(N)=O)CC3)nc(NC3CC3)c2cc1OC,,27.1 µM (active)
CCN1CCCN(c2nc(NC3CCN(C(C)C)CC3)c3cc(OC)c(OCCCN4CCCCC4)cc3n2)CC1,,24.1 µM (active)
COc1cc2nc(NCCN(C)C)nc(NC3CC3)c2cc1OC,,27.1 µM (active)
COc1cc2nc(N3CCOCC3)nc(NC3CCN(C)CC3)c2cc1OC,,24.1 µM (active)
Nc1ncnc2c1ncn2[C@@H]1O[C@H](COP(=O)(O)OP(=O)(O)OP(=O)(O)OP(=O)(O)OC[C@@H]2O[C@H](n3cnc4c(N)ncnc43)[C@@H](O)[C@H]2O)[C@@H](O)[C@H]1O,-8.61% (inactive),
CC[C@H](C)n1cc(C)c2c(C(=O)NCc3c(C)cc(C)[nH]c3=O)cc(-c3ccc(N4CCNCC4)nc3)cc21,,21.5 µM (active)
